The values below come from PubChem BioAssay (NCATS).

Assay [1] can be described thus: AP1 Signaling Pathway (AID 357; active means well fitted curve in either direction with a large enough effect, not every such curve was filed as active; further: on the % scale 0 is the no-effect control and ±100 the full control effect). Put shortly: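 AP-1-bla ME-180 cells with beta-lactamase reporter under AP-1 response element, stimulated with EC50 EGF; compounds titrated, 5 hours at 37 degrees Celsius. CCF4 read at 460/530 nm ratio; positive and negative modulators judged by AC50.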
Assay [2] addresses Cytochrome P450 1A2 (Homo sapiens) (UniProt P05177). The experiment in a line: p450-cyp1a2 (AID 410; calls by dose curve; further: potency means the concentration at half of the fitted maximal effect). The method, boiled down:
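20nM CYP1A2 with 100uM Luciferin-ME (at Km) in 100mM KPO4; compound preincubated 10 min, NADPH regeneration added, 60 min at room temperature. Luciferin quantified by luminescence after detection reagent; normalized to 57 uM furafylline.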

A short description of assay [3]: Stat Signaling Pathway (AID 446; active means well fitted curve in either direction with a large enough effect, not every such curve was filed as active;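 further: ME-180 cervical cancer cells given 40 pM IL-6 alongside compound; SIE-controlled beta-lactamase reporter measured as 460/530 nm FRET emission ratio; on the % scale 0 is the no-effect control and ±100 the full control effect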). The method, boiled down:
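Reporter line: ME-180 cervical carcinoma, SIE-beta-lactamase. Treatment: compound with 40 pM IL-6, 5 hrs, 37 C, in low-serum OPTI-MEM with 10 mM HEPES pH 7.3. Detection: 460/530 nm fluorescence.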

Assay [4] deals with Glucocorticoid receptor (Homo sapiens) (UniProt P04150). The experiment in a line: GR-GFP Redistribution (AID 450;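 active means compounds whose dose series gives a full or clear partial fitted curve of increased nuclear translocation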; further: potency means the concentration at half of the fitted maximal effect). To be noted: U2OS GR-GFP nuclear translocation, laser cytometry, 2 h.
Chain of Glucocorticoid receptor (Homo sapiens) (P04150 whole entry, looked up, the tested form may be a part): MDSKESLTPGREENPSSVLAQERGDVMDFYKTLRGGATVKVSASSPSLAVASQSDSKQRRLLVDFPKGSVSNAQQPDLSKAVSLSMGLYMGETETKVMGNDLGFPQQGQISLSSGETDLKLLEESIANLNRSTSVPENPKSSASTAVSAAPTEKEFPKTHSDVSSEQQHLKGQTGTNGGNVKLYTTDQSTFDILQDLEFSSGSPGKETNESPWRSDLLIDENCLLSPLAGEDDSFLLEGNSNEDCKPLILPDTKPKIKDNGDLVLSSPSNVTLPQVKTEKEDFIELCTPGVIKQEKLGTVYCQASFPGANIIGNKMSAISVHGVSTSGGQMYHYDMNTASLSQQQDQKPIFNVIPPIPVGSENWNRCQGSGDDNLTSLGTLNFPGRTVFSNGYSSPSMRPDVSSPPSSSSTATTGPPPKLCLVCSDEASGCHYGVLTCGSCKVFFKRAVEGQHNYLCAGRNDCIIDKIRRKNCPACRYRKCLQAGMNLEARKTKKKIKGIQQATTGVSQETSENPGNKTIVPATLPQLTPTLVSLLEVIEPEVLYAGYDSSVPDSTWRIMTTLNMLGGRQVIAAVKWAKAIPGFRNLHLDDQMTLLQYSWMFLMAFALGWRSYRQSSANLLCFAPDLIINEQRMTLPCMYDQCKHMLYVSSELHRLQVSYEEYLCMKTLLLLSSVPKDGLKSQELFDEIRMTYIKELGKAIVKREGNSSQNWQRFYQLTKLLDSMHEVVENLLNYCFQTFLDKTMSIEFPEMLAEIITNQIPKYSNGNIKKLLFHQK
The target is the same in assay [5]. As to the kind of experiment: GR-EFC Redistribution (AID 451; calls by dose curve; further: potency means the concentration at half of the fitted maximal effect). To be noted: CHO-K1 GR-EFC translocation, beta-gal luminescence, 2 h. The method, boiled down: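 CHO-K1 cells stably expressing nuclear-localized β-gal enzyme acceptor and GR fused C-terminally to the enzyme donor fragment; ligand-driven nuclear translocation restores β-gal by complementation. Compounds titrated up to 46 uM final, 2 h at 37 °C; luminescence read.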

Assay [6] has as its target 3',5'-cyclic-AMP phosphodiesterase 4B (Homo sapiens) (UniProt Q07343). The experiment in a line: qHTS Assay for Inhibitors of PDE-IV (AID 607; active means well fitted activation curve with a large enough effect in the main read-out, with a control signal flat, not every such curve was filed as active; further: % of control where 0% means no effect). Put shortly: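 Cell-based read-out of cAMP via a modified cyclic nucleotide-gated channel and membrane potential dye (535/590 nm) in HEK293 cells expressing PDE4 endogenously. Compounds tested up to 22.9 uM final; 100 uM RO 20-1724 reference.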

Assay [7] is described as follows: qHTS Assay for Lipid Storage Modulators (AID 1519; calls by dose curve). To be noted: Drosophila S3 cells, BODIPY lipid droplet/cell ratio, laser cytometry, cells loaded with oleic acid. Put shortly:
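Cells seeded at 5,000 per well were treated with compounds over a concentration series and loaded with oleic acid (400 uM, as added). Lipid droplet fluorescence (488 nm excitation, 500-530 nm channel) was read by laser-scanning cytometry and normalized to 20 uM Triacsin C.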
For orientation: Quantitative high-throughput screening tests each substance at several concentrations.

The target of assay [8] is Ubiquitin carboxyl-terminal hydrolase 1 (Homo sapiens) (UniProt O94782). As to the kind of experiment: Inhibitors of USP1/UAF1: Pilot qHTS (AID 504865).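 Further: rhodamine fluorescence freed from ubiquitin-rhodamine substrate followed over time; top concentration of the series differs between compounds; on the % scale 0 is the no-effect control and ±100 the full control effect; nearly all actives have a fitted effect of over 35% in size.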 The method, boiled down:
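Deubiquitinase activity followed as kinetic rhodamine fluorescence release from 150 nM Ub-Rho. 1 nM USP1/UAF1 with compound, after 15 min room-temperature preincubation, in HEPES pH 7.8 buffer containing TCEP, EDTA, BSA and Tween-20.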

Assay [9] in a line: NFAT Signaling Pathway (AID 444; active means well fitted curve in either direction with a large enough effect, not every such curve was filed as active;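 further: carbachol stimulus at about its EC50 of 1 µM final; on the % scale 0 is the no-effect control and ±100 the full control effect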). To be noted: Jurkat NFAT-bla M1, carbachol, beta-lactamase ratio, 5 h; at 17.2 µM (top of the series) unless noted. The method, boiled down: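 Jurkat cells carrying an NFAT-driven β-lactamase reporter and co-transfected muscarinic M1 receptor were treated with compound plus carbachol (1 uM final, an EC50 level) for 5 h at 37 °C. CCF4 loading followed for 1 h at RT; 460/530 nm ratio gave %activity.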

For assay [10], the target named is Mitogen-activated protein kinase 10 (Mus musculus) (UniProt Q61831). As to the kind of experiment: JNK3 AlphaScreen Assay (AID 530; active means well fitted curve in either direction with a large enough effect, not every such curve was filed as active;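 further: kinase came from lysate of stimulated human HepG2 cells; signal reports phosphorylation of biotinylated GST-cJun 1-79 at Ser73 with 10 µM ATP; on the % scale 0 is the no-effect control and ±100 the full control effect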). The method, boiled down: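 Inhibitors reduce antibody binding to phosphorylated biotin-cJun, lowering AlphaScreen luminescence. Lysates from HepG2 cells pre-activated by IL-1beta plus TNF-alpha supplied JNK3; compounds were titrated.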

The target in assay [11] is ATP-dependent 6-phosphofructokinase (Trypanosoma brucei brucei) (UniProt O15648). As to the kind of experiment: qHTS Assay to Find Inhibitors of T. brucei phosphofructokinase: hit validation (AID 492961). Put shortly:
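Percent activity derived from corrected luminescence, normalized between 0x and 1x enzyme controls, then fitted to concentration-response curves. Conditions: 1.25 nM PFK, 0.1 mM ATP, 0.5 mM F6P, 45 min RT.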

The target in assay [12] is Luciferin 4-monooxygenase (Photinus pyralis) (UniProt P08659). The experiment in a line: Biochemical firefly luciferase enzyme assay for NPC (AID 624030).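 Further: purified P. pyralis luciferase at 10 nM with luciferin and ATP substrate; 0% = DMSO and -100% = full luciferase inhibition by PTC124 control; nearly all actives have a fitted effect of over 70% in size.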 The method, boiled down: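 Counter-screen for direct inhibition of the luciferase enzyme by approved-drug library compounds, run at 10 nM enzyme in 50 mM Tris acetate (final). Luminescence was read within 5 min of enzyme-buffer addition and normalized to PTC124 versus DMSO (0%).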
Chain of Luciferin 4-monooxygenase (Photinus pyralis) (P08659 whole entry, looked up): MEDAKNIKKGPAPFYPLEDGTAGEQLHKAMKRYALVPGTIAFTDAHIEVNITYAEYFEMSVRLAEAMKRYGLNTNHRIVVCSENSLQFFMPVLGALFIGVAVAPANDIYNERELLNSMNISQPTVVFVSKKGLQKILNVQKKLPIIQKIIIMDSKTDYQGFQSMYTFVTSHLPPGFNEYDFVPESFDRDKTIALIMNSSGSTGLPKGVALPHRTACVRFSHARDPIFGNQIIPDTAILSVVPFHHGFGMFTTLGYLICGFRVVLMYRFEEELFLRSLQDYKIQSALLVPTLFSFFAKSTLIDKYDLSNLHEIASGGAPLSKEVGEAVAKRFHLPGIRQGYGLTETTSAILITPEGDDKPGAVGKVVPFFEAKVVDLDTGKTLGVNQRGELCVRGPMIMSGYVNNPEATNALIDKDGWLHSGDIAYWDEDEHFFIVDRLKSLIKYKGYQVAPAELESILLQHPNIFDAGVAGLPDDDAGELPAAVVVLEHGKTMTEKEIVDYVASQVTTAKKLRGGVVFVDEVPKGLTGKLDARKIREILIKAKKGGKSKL

In assay [13] the test system is C2A. As to the kind of experiment: qHTS profiling for inhibitors of Plasmodium falciparum proliferation (AID 504749).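 Further: 0% = DMSO vehicle and full inhibition = artemisinin control; nearly all actives have a fitted effect of over 60% in size.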 To be noted: P. falciparum in erythrocytes, SYBR Green DNA, 72 h; series mostly up to 12.8 µM. The method, boiled down:
(§1)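 Parasite proliferation within erythrocytes, 72 h exposure. Endpoint: SYBR Green I fluorescence after overnight lysis at room temperature. Controls: 0.29 uM artemisinin, DMSO.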

The subject of assay [14] is CP191. The assay is described as above. To be noted: P. falciparum in erythrocytes, SYBR Green DNA, 72 h; series mostly up to 12.8 µM. The method, boiled down: as §1
Assay [15] has as its system CP238. Described as above. To be noted: P. falciparum in erythrocytes, SYBR Green DNA, 72 h; series mostly up to 12.8 µM. Put shortly:
as §1

In assay [16] the test system is CP256. Described as above. To be noted: P. falciparum in erythrocytes, SYBR Green DNA, 72 h; series mostly up to 12.8 µM. Put shortly:
as §1

In assay [17] the test system is FAB9. The assay is described as above. To be noted: P. falciparum in erythrocytes, SYBR Green DNA, 72 h; series mostly up to 12.8 µM. The method, boiled down: as §1
The test system of assay [18] is JCK. The description is as above. To be noted: P. falciparum in erythrocytes, SYBR Green DNA, 72 h; series mostly up to 12.8 µM. Put shortly: as §1
Assay [19] relates to SC27B. The description is as above. To be noted: P. falciparum in erythrocytes, SYBR Green DNA, 72 h; series mostly up to 12.8 µM. Put shortly: as §1
Assay in assay [20]: as above
To be noted: P. falciparum in erythrocytes, SYBR Green DNA, 72 h, at 12.8 µM (top of the series). The method, boiled down: as §1

Setting [21] is: measured here: cell count channel max response.
Setting [22] is: measured here: lipid channel max response.

Records with an inconclusive call do not appear. Activity calls are given as the source filed them. Unless noted, the call rests on the fitted dose curve; in most records, active means well fitted curve in the direction sought with a large enough effect; inconclusive means small, poorly fitted or top-dose-only effect, or another doubt; inactive means no such curve, though single readings can be large; an effect the other way counts as inactive or inconclusive.

Chain of Ubiquitin carboxyl-terminal hydrolase 1 (Homo sapiens) (O94782 whole entry, looked up): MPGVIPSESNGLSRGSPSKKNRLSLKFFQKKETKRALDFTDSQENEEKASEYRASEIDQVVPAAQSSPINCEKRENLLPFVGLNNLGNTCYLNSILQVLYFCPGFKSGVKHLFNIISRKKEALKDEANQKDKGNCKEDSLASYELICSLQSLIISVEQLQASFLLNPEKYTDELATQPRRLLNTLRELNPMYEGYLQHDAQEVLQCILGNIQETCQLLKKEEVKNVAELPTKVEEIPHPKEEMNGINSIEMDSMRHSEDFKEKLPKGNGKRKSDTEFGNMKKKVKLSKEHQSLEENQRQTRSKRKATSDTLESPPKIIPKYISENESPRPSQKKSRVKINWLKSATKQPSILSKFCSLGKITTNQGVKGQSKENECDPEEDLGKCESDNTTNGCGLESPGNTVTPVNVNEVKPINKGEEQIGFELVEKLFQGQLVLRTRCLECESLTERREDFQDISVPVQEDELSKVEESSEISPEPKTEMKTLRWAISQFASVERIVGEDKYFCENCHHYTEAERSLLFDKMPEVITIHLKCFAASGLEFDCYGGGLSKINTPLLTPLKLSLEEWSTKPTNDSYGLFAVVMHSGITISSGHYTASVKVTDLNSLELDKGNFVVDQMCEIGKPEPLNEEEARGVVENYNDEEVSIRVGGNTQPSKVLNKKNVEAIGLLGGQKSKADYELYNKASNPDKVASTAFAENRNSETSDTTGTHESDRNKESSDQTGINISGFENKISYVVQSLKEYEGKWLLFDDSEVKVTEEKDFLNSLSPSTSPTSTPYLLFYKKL
Chain of 3',5'-cyclic-AMP phosphodiesterase 4B (Homo sapiens) (Q07343 whole entry, looked up): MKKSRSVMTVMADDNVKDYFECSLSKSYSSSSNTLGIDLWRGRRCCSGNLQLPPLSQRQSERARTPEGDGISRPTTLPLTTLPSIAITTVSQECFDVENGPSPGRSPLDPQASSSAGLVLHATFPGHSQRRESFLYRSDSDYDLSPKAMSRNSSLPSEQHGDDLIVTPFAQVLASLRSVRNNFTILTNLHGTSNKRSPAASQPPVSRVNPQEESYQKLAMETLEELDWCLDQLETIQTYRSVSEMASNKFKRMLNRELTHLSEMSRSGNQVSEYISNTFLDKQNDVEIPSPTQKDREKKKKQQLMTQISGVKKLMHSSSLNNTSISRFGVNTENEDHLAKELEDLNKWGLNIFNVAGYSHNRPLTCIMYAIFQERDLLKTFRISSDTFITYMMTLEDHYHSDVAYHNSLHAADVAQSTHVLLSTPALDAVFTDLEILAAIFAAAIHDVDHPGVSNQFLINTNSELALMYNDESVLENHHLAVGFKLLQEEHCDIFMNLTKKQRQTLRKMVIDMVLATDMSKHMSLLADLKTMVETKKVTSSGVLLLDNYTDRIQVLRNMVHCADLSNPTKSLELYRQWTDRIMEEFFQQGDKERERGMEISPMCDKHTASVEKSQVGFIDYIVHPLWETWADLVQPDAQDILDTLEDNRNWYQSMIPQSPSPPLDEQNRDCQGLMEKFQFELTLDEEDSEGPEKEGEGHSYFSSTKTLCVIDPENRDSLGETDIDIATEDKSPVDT
Chain of Cytochrome P450 1A2 (Homo sapiens) (P05177 whole entry, looked up): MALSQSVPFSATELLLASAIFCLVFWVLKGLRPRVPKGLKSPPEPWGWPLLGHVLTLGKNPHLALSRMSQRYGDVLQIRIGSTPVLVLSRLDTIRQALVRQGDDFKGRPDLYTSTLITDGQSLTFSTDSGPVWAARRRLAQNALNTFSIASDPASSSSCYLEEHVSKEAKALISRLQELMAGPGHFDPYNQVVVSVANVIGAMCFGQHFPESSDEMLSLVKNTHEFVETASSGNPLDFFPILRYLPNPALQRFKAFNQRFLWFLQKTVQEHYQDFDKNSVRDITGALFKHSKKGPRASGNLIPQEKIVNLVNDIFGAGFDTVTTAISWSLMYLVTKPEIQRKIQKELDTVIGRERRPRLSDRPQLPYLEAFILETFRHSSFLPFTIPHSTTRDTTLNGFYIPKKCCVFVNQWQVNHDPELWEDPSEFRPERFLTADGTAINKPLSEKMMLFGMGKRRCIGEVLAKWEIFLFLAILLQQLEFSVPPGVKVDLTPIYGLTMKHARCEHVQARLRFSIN
Chain of ATP-dependent 6-phosphofructokinase (Trypanosoma brucei brucei) (O15648 whole entry, looked up): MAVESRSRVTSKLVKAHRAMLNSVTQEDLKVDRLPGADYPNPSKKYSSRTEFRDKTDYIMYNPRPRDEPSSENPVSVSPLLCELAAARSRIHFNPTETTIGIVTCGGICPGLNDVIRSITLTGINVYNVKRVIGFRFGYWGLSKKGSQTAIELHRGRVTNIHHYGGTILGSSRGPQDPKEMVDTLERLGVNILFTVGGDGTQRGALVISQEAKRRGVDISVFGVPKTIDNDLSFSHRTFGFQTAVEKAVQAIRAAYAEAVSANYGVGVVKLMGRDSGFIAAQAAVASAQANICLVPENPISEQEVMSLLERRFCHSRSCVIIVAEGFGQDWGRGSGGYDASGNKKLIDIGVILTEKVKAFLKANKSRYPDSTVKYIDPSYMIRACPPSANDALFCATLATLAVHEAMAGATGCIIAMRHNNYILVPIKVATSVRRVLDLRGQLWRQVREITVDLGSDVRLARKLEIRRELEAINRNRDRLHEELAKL

For `c1ccc2c(c1)CCCc1cc(NCCN3CCOCC3)nnc1-2`, the call in [1], in [3] and in assay [6] was inactive. Also, the Potency entry in [2] and in assay [8] was “inactive” in each case. The Potency in assay [4] and in [5] was > 20.6 µM (inactive) in each case. Moreover, the activity change, negative = inhibition in assay [7] (at 25.7 µM (top of the series)) is -1.57% (inactive). Further, the max response in assay [7] (setting [21]) is 0.476%; in assay [7] (setting [22]), -2.33%.

Consider `OC[C@@H](O)CN1CCN(c2ccccc2)CC1`, for which the outcome in [1] and in assay [6] was inactive. In addition, the Potency result in assay [2], in [10] and in [8] was “inactive” throughout. For the same compound, the activity change, negative = inhibition in assay [9] was 3.85% (inactive); in assay [7] (at 25.7 µM (top of the series)) it was 0.251% (inactive). The Potency in assay [4] and in assay [5] was > 20.6 µM (inactive) throughout. In addition, the max response in [7] (setting [21]) was -9.92%; in assay [7] (setting [22]), -7.93%.

For `C#C[C@]1(O)CC[C@@H]2[C@H]3CCC4=Cc5oncc5C[C@]4(C)[C@@H]3CC[C@@]21C`, the outcome in assay [1] and in assay [3] was inactive. In addition, the Potency in assay [2] is 10 µM (active); in assay [4], > 20.6 µM (inactive); in assay [5] it was > 20.6 µM (inactive). The Potency result in [10] and in assay [8] was “inactive” in each case. In addition, the activity change, negative = inhibition in assay [7] (at 25.7 µM (top of the series)) is -2.17% (inactive). Moreover, the max response was -23.2% in assay [7] (setting [21]) and -23.4% in [7] (setting [22]).

As for `CC[C@H](C)C(=O)O[C@@H]1C[C@H](C)C=C2C=C[C@H](C)[C@@H](CC[C@H]3C[C@@H](O)CC(=O)O3)[C@H]21`, the compound was classed as inactive in [1] and in assay [6]. Moreover, the Potency entry in assay [2], in assay [10] and in [8] was “inactive” each time. The activity change, negative = inhibition in assay [9] was 11.4% (inactive); in [7] (at 25.7 µM (top of the series)), -5.83% (inactive). Moreover, the Potency in assay [4] and in assay [5] was > 20.6 µM (inactive) each time. Also, the max response in [7] (setting [21]) is -1.87%; in [7] (setting [22]), -8.58%.

Regarding `CC(C)(N=NC(C)(C)C(=N)N)C(=N)N`, the compound was called inactive in assay [1] and in assay [6]. Further, the Potency entry in [2], in [10] and in [8] was “inactive” each time. Further, the values for the activity change, negative = inhibition in [9] and in assay [7] (at 57.5 µM (top of the series)) were 3.21% [at 7.69 µM] (inactive) and 6.18% (inactive), respectively. Besides, the Potency in [4] is > 46 µM (inactive); in [5] it was > 9.22 µM (inactive). The figures for the max response in assay [7] (setting [21]) and in assay [7] (setting [22]) were -8.52% and 0.846%, respectively.

In the case of `O=C1O[C@H](CN2CCOCC2)CN1/N=C\c1ccc([N+](=O)[O-])o1`, the outcome in [1], in assay [6] and in assay [11] was inactive. In addition, the Potency entry in assay [2], in [10], in assay [8], in assay [12], in [13] and in assay [14] was “inactive” in each case. The Potency result in [15], in [16], in [17], in assay [18] and in [19] was “inactive” in each case. The activity change, negative = inhibition in assay [9] was -16.1% (inactive); in assay [7] (at 25.7 µM (top of the series)), -9.12% (inactive). Further, the Potency in assay [4] and in assay [5] was > 20.6 µM (inactive) in each case. The max response in [7] (setting [21]) is -19.2%; in [7] (setting [22]) it was -26.5%.

Turning to `CC[C@H](Cc1c(I)cc(I)c(N)c1I)C(=O)O`, the result in assay [1], in assay [3] and in assay [11] was inactive. Moreover, the Potency is 12.6 µM (active) in assay [2] and > 20.6 µM (inactive) in assay [5]. The Potency entry in assay [10], in assay [8], in assay [12], in assay [13], in assay [14] and in assay [15] was “inactive” throughout. In addition, the Potency entry in [16], in assay [17], in assay [18] and in assay [19] was “inactive” each time. For the same compound, the activity change, negative = inhibition in assay [7] (at 25.7 µM (top of the series)) was 0.772% (inactive). In addition, the values for the max response in [7] (setting [21]) and in [7] (setting [22]) were -5.23% and -5.12%, respectively. In addition, the activity, negative = inhibition in assay [20] (parasite line A) was 7.39% (inactive); in assay [20] (parasite line B) it was 11.4% (inactive).
